Records with an inconclusive call do not appear. Activity calls are given as the source filed them. Calls come from the whole dose curve; as a rule, active = well fitted cell-killing curve with a large enough effect; inconclusive = small, poorly fitted or top-dose-only effect, or effect the other way; inactive = flat fitted curve, though single readings scatter.
What was measured:
Assay in all cases: Primary qHTS to identify gynecologic anti-cancer compounds using libraries of approved drugs and bioactive compounds (AID 1345084); note: nearly all actives have a fitted effect of over 55% in size
C33A = conditions: Gynecologic cancer cell panel viability, ATPlite luminescence, 48 h; series mostly up to 57.5 µM
How it was run: (§1)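 ATP-based viability (ATPlite), 1,000 cells/well, 16 h pre-incubation, 48 h compound at 37 C, 5% CO2, 15 min RT before read.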

CAOV3 = conditions: Gynecologic cancer cell panel viability, ATPlite luminescence, 48 h; series mostly up to 57.5 µM
How it was run: as §1

CASKI = conditions: Gynecologic cancer cell panel viability, ATPlite luminescence, 48 h; series mostly up to 57.5 µM
How it was run: as §1

HeLa = conditions: Gynecologic cancer cell panel viability, ATPlite luminescence, 48 h; series mostly up to 57.5 µM
How it was run: as §1

Hek293T = conditions: Gynecologic cancer cell panel viability, ATPlite luminescence, 48 h, control line for the selectivity index; series mostly up to 57.5 µM
How it was run: as §1

JEG-3 = conditions: Gynecologic cancer cell panel viability, ATPlite luminescence, 48 h; series mostly up to 57.5 µM
How it was run: as §1

OV90 = conditions: Gynecologic cancer cell panel viability, ATPlite luminescence, 48 h; series mostly up to 57.5 µM
How it was run: as §1

Es-2 = conditions: Gynecologic cancer cell panel viability, ATPlite luminescence, 48 h; series mostly up to 57.5 µM
How it was run: as §1
% is set by controls: 0 for no effect and ±100 for the full control effect; potency is the fitted concentration of half-maximal effect.

O=S(=O)(c1ccccc1)N(CC(F)(F)F)c1ccc(C(O)(C(F)(F)F)C(F)(F)F)cc1
inactive: Potency (C33A) | Potency (CAOV3) | Potency (CASKI) | Potency (HeLa) | Potency (Hek293T) | Potency (JEG-3) | Potency (OV90)

CCOc1cc(C(C)(C)C)ccc1C1=N[C@@](C)(c2ccc(Cl)cc2)[C@@](C)(c2ccc(Cl)cc2)N1C(=O)N1CCN(CC(=O)N2CCOCC2)CC1
inactive: Potency (C33A) | Potency (CAOV3) | Potency (CASKI) | Potency (Es-2) | Potency (Hek293T) | Potency (JEG-3) | Potency (OV90)

C[C@@H]1O[C@@H](O[C@H]2[C@H](OC(=O)[C@]34CCC(C)(C)C[C@H]3C3=CCC5[C@@]6(C)C[C@H](O)[C@H](O[C@@H]7O[C@H](C(=O)O)[C@@H](O)[C@H](O)[C@H]7O)[C@@](C)(CO)C6[C@H](O)C[C@@]5(C)[C@]3(C)C[C@H]4O)O[C@@H](CO)[C@@H]2O)[C@H](O)[C@H](O)[C@H]1O[C@@H]1OC[C@@H](O)[C@H](O[C@H]2OC[C@](O)(CO)[C@H]2O)[C@H]1O (stereo partly specified)
inactive: activity change, negative = cytotoxicity (C33A) -18.2% [at 6.55 µM] | activity change, negative = cytotoxicity (CAOV3) -15.4% [at 6.55 µM] | activity change, negative = cytotoxicity (CASKI) -0.268% [at 6.55 µM] | activity change, negative = cytotoxicity (HeLa) -1.36% [at 6.55 µM] | activity change, negative = cytotoxicity (Hek293T) -4.09% [at 6.55 µM] | activity change, negative = cytotoxicity (JEG-3) -17.4% [at 6.55 µM] | activity change, negative = cytotoxicity (OV90) -4.96% [at 6.55 µM]

CN(c1ccc(NC(=O)Nc2ccccc2)cc1)S(=O)(=O)c1cnn(-c2ccc(F)cc2)c1
inactive: Potency (C33A) | Potency (CAOV3) | Potency (CASKI) | Potency (Es-2) | Potency (JEG-3) | Potency (OV90)

COc1ccc2nc3n[nH]c(C)c3c(NCCOCCO)c2c1
inactive: Potency (C33A) | Potency (CAOV3) | Potency (CASKI) | Potency (Es-2) | Potency (Hek293T) | Potency (JEG-3) | Potency (OV90)

C=C1C(=O)O[C@@H]2C[C@H](C)[C@@H]3CC(=O)[C@H](O)[C@@]3(C)C[C@H]12
inactive: Potency (C33A) | Potency (CAOV3) | Potency (CASKI) | Potency (HeLa) | Potency (Hek293T) | Potency (JEG-3) | Potency (OV90)

CCn1c(=O)c(-c2ccc(Cl)cc2Cl)cc2cnc(Nc3ccc(N4CCNCC4)c(F)c3)nc21
inactive: Potency (C33A) | Potency (CAOV3) | Potency (CASKI) | Potency (Es-2) | Potency (Hek293T) | Potency (JEG-3) | Potency (OV90)

CNc1nc(NCc2ccc(NS(C)(=O)=O)cc2Cl)cc(-c2ccccn2)n1
inactive: Potency (C33A) | Potency (CAOV3) | Potency (CASKI) | Potency (HeLa) | Potency (JEG-3)

C=C(C)Cn1c(SCC(=O)c2cccs2)nc2sc3c(c2c1=O)CCCC3
inactive: Potency (C33A) | Potency (CAOV3) | Potency (CASKI) | Potency (Es-2) | Potency (OV90)

Cn1c(=O)c(F)c(Nc2ccc(I)cc2F)c2c(=O)n(CC(O)CO)cnc21 (stereo unspecified)
active: Potency (Es-2) 3.16 µM
inactive: Potency (C33A) | Potency (CAOV3) | Potency (HeLa) | Potency (Hek293T) | Potency (JEG-3)

C=C1[C@H]2CC[C@H](C(=O)O)[C@@]23CC[C@H](C3)C1(C)C
inactive: Potency (C33A) | Potency (CAOV3) | Potency (Es-2) | Potency (HeLa) | Potency (Hek293T) | Potency (JEG-3) | Potency (OV90)

CCCn1ncc(CN2CCCC(C(=O)c3cccc(OC(C)C)c3)C2)c1C (stereo unspecified)
inactive: Potency (C33A) | Potency (CAOV3) | Potency (Es-2) | Potency (HeLa) | Potency (Hek293T) | Potency (JEG-3)

O=C(Nc1ccc2[nH]nc(-c3ccncc3)c2c1)[C@@H]1CCN(CC(=O)N2CCN(c3ccc(-c4ncccn4)cc3)CC2)C1
inactive: Potency (C33A) | Potency (CAOV3) | Potency (CASKI) | Potency (Hek293T) | Potency (JEG-3)

C=C(C)C(=O)OC1CC(CO)CCC/C(CO)=C/C2OC(=O)C(=C)C21 (stereo unspecified)
inactive: Potency (C33A) | Potency (CAOV3) | Potency (CASKI) | Potency (HeLa) | Potency (JEG-3) | Potency (OV90)

OC1CCC(Nc2nc(-c3ccccc3)nc3[nH]ccc23)CC1 (stereo unspecified)
inactive: Potency (C33A) | Potency (CAOV3) | Potency (Es-2) | Potency (HeLa) | Potency (Hek293T) | Potency (JEG-3) | Potency (OV90)

C=CC(=O)N1CCCC(n2nc(-c3ccc(Oc4ccccc4)cc3)c3c(N)ncnc32)C1 (stereo unspecified)
inactive: Potency (C33A) | Potency (CAOV3) | Potency (Es-2) | Potency (HeLa) | Potency (Hek293T) | Potency (JEG-3) | Potency (OV90)

Cc1sc2c(c1C)C(c1ccc(Cl)cc1)=N[C@H](CC(=O)NCCCCNC(=O)COc1cccc3c1C(=O)N([C@H]1CCC(=O)NC1=O)C3=O)c1nnc(C)n1-2
inactive: Potency (C33A) | Potency (CAOV3) | Potency (CASKI) | Potency (OV90)

C/C=C(\C)C(=O)O[C@H]1C=CC(=O)O[C@H]1/C=C/[C@@H](O)[C@H](C)O
inactive: Potency (C33A) | Potency (CAOV3) | Potency (CASKI) | Potency (HeLa) | Potency (OV90)
